Assay outcomes: PubChem BioAssay, National Center for Advancing Translational Sciences (NCATS)
Compounds with a hit are over-represented: about 19% of the library has one in this group of screens.
HT1080 IDH1KD tx = qHTS for induction of synthetic lethality in tumor cells producing 2HG: qHTS for the HT-1080-IDH1KD cell line; Potency, µM (series often up to 46.1 µM), for the others: at the highest dose activity, negative = toxicity, most hits filed as cytotoxic; 2% of 360,000 active; HT-1080 IDH1 knockdown viability, ATP luminescence, 48 h; AID 686971, 2013;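 note: potency is the fitted concentration of half-maximal effect; 0% = DMSO wells and -100% = cell-free medium wells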
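Knockdown cells (IDH1KD HT-1080) received compounds 2 h after plating at 750 cells/well and were kept 48 h at 37 °C in 5% FBS RPMI. A CellTiter-Glo luminescence read gave % activity for curve fitting.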
DT40 TDP1 CPT = qHTS for Inhibitors of human tyrosyl-DNA phosphodiesterase 1 (TDP1): qHTS in cells in presence of CPT; chicken DT40 Tdp1-/-;hTDP1 cells + 20 nM CPT, ATP luminescence, 48 h; Potency, µM (top dose mostly 46.2 µM), for the others: top-dose activity change, negative = growth inhibition, most hits filed as inhibitors; 12% of 420,000 active; note: potency is the fitted concentration of half-maximal effect; nearly all actives have a fitted effect of over 55% in size
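Chicken DT40 Tdp1-/- cells stably complemented with human TDP1 were seeded at 400 cells/well in medium containing 20 nM camptothecin, exposed to pin-transferred compounds, and grown at 37 °C for at least 48 hr. Viability was read as ATP luminescence.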
HT1080-NT tox = qHTS for induction of synthetic lethality in tumor cells producing 2HG: qHTS for the HT-1080-NT fibrosarcoma cell line; HT-1080-NT fibrosarcoma viability, CellTiter-Glo ATP luminescence, 48 h; Potency, µM (highest dose often 46.1 µM), without a hit: top-dose activity, negative = less viability, actives largely listed as cytotoxic; 1.6% of 360,000 active;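 note: NT is the 2HG producing partner of a matched IDH1 knockdown line; potency is the fitted concentration of half-maximal effect; 0% = DMSO-treated cells and -100% = media-only wells without cells; nearly all actives have a fitted effect of over 55% in size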
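750 cells/well, RPMI + 5% FBS; 2 h settle, compound pin-transfer, 48 h at 37 degrees C. CellTiter-Glo 10 min RT, luminescence. Normalized to DMSO and media-only wells.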
DT40 TDP1 no CPT = qHTS for Inhibitors of human tyrosyl-DNA phosphodiesterase 1 (TDP1): qHTS in cells in absence of CPT | DT40 Tdp1-/- hTDP1 cells, no CPT, ATP luminescence, 48 h | Potency, µM (highest dose often 46.2 µM), for inactives: at the top dose activity change, negative = growth inhibition, usual class: inhibitors | 15% of 420,000 active; note: potency is the fitted concentration of half-maximal effect; nearly all actives have a fitted effect of over 55% in size
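Growth of hTDP1-complemented DT40 Tdp1-knockout cells is measured by ATP luminescence after at least 48 hr compound exposure at 37 °C, with DMSO substituting for the 20 nM CPT used in the parallel screen.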
IL-1B inflam inh = qHTS for Inhibitors of Inflammasome Signaling: IL-1-beta AlphaLISA Primary Screen. THP-1 LPS/ATP IL-1B secretion, AlphaLISA, 16 h; active compounds read low. activity change, % at 57.5 µM. 4.7% of 360,000 active; in the data active = activity change below about -50%; inconclusive = mostly about -30% to -49%
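Secreted IL-1B measured by AlphaLISA bead assay after 16 h compound exposure of THP-1 cells; compounds (final up to 57.5 uM) added 1 h before LPS (250 ng/mL) and ATP (1.25 mM) stimulation; lower signal means less secretion.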
ELG1 DNA repair = qHTS screen for small molecules that inhibit ELG1-dependent DNA repair in human embryonic kidney (HEK293T) cells expressing luciferase-tagged ELG1. HEK293T ELG1-luciferase reporter, luminescence, 16 h; DNA damage induced by 5-fluorouridine. Potency, µM (highest dose often 46.1 µM), for the others: at the top dose activity change, negative = inhibition, hits mostly inhibitors. 2.3% of 330,000 active; note: potency is the fitted concentration of half-maximal effect; nearly all actives have a fitted effect of over 55% in size
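Step one: seed 2,000 cells per well. Step two: pin-transfer compound or DMSO alongside 5-fluorouridine. Step three: incubate 16 hr, 37 °C, 5% CO2. Step four: add ONE-Glo, wait 30 min, read luminescence.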
* = called active by the depositor; ? = inconclusive; nt = not tested or not shown; ! = not active in a repeat; [ ] = dose if it differs, or a comment. Unless noted, calls come from the whole dose curve; as a rule, active = well fitted curve in the direction sought with a large enough effect; inconclusive = small, poorly fitted or top-dose-only effect, or another doubt; inactive = no such curve, though single readings can be large; an effect the other way counts as inactive or inconclusive. Unless noted, % is set by controls: 0 for no effect and ±100 for the full control effect.

SMILES | HT1080 IDH1KD tx | DT40 TDP1 CPT | HT1080-NT tox | DT40 TDP1 no CPT | IL-1B inflam inh | ELG1 DNA repair
c1ccc2c(CNC3CCCCCC3)c[nH]c2c1 | 20µM* | 3.3µM* | ? | 7.3µM* | -70* | -4%
CCC1C(c2ccccc2)NC(c2ccccc2)CC1(O)c1ccc(F)cc1 (centres undefined) | ? | ? | 0% | 23µM* | -16 | -11%
COC(=O)C1=C(c2ccc(F)cc2OCc2ccccc2)C[C@@H]2CC[C@H]1N2C(=O)NCc1ccc(C(F)(F)F)cc1 | -4% | 23µM* | -2% | ? | -52* | ?
c1cncc([C@H]2CCCCN2)c1 | nt | 2% | nt | -14% | nt | nt
CCOC(=O)c1oc2ccc(S(=O)(=O)n3nc(-c4ccc(Br)cc4)cc3N)cc2c1C | nt | 21µM* | nt | 12µM* | nt | nt
O=c1[nH]c2ccccc2n1C1CCN(Cc2ccc(-c3[nH]c4cc5ncnc5cc4nc3-c3ccccc3)cc2)CC1 | ? | 2.3µM* | ? | 2.9µM* | 0 | nt
C[C@H]1CNCCc2ccc(Cl)cc21 | nt | -3% | nt | -12% | nt | nt
CC1Cc2ccccc2N1Cc1cccc(S(=O)(=O)N(C)C)c1 (centres undefined) | -23% | ? | -27% | ? | -1 | -23%
CCc1c(C)nc(N)nc1N1N=C1SCCOc1ccccc1 | -6% | 0% | 0% | -14% | 8 | 12%
CC(=O)O[C@H]1CC[C@@]2(C)C(=CC[C@@H]3[C@@H]2CC[C@]2(C)C(=O)CC[C@@H]32)C1 | 6% | ? | ? | ? | -23 | 0%
OCC(O)Cc1ccc2c(c1)OCO2 (centres undefined) | nt | -2% | nt | -18% | nt | nt
CCC(C)n1c(O)c(/C=N/Nc2ccccc2)c(=O)[nH]c1=S (centres undefined) | -4% | -2% | ? | 10% | -3 | 10%
CC(=O)O/C(=C1\CC2C3CC=C4CC(OC(C)=O)CCC4(C)C3CCC2(C)C1=O)C(F)(F)F (centres undefined) | -6% | 4.6µM* | 1% | 3.7µM* | 33 | nt
COc1ccc(CCNC(=O)c2c(N)n(CCN3CCOCC3)c3nc4ccccc4nc23)cc1 | 5% | 21µM* | -1% | 18µM* | ? | ?
O=C(Nc1ccc2c(c1)OCCO2)c1cccn(Cc2cccc([N+](=O)[O-])c2)c1=O | nt | ? | nt | 13µM* | nt | nt
COc1ccccc1N=Nc1ccc(N)c(C)c1 | -17% | -13% | -4% | -27% | -9 | ?
COc1ccc(C(SCC(NC(=O)OCc2ccccc2)C(=O)O)c2ccc(OC)cc2)cc1 (centres undefined) | -14% | -7% | -4% | ? | -6 | nt
COc1ccc(-c2nc3ccc(Br)cn3c2CC(=O)N2CCCC2)cc1OC | 4% | -20% | 18% | ? | 4 | nt
CSc1ncc(CN2CCCC(C(=O)c3cccc(Cl)c3)C2)cn1 (centres undefined) | -2% | 21µM* | -7% | ? | -13 | -16%
c1ccc(CCc2ccc3n2Cc2cnnn2-c2ccccc2-3)cc1 | ? | 6.5µM* | ? | ? | -58* | nt
COc1ccc(OC(=O)N(C)C[C@@H]2OCc3ccccc3-c3c(n(C)c4ccccc34)C(=O)N([C@H](C)CO)C[C@@H]2C)cc1 | -8% | 6% | -6% | 23µM* | -11 | nt
COc1cc2c3cc1Oc1c(OC)c(OC)cc4c1[C@@H](Cc1ccc(O)c(c1)Oc1ccc(cc1)C[C@@H]3N(C)CC2)N(C)CC4 | nt | ? | nt | -22% | nt | nt
Cc1ccccc1-c1nc2ccccc2c(=O)n1C | 10% | 3% | 7% | -8% | 13 | 14%
CCCC1(CC(C)C)C(=O)NC(=S)NC1=O | 2% | 6% | 0% | -9% | 10 | nt
COc1ccc(CCNC(=O)CCn2c(=O)c3ccccc3n(Cc3ccc(Cl)cc3)c2=O)cc1OC | nt | 18µM* | nt | 6.5µM* | nt | nt
SMILES | HT1080 IDH1KD tx | DT40 TDP1 CPT | HT1080-NT tox | DT40 TDP1 no CPT | IL-1B inflam inh | ELG1 DNA repair
O=C1NCN(c2ccccc2)C12CCN(C(c1cc3ccccc3o1)c1nnnn1-c1ccc3c(c1)OCCO3)CC2 (centres undefined) | -16% | 21µM* | -22% | 23µM* | -22 | nt
c1ccc2c(c1)CN(Cc1ccc3c(c1)OCO3)Cc1cnnn1-2 | -11% | ? | -5% | 10µM* | 13 | nt
Cc1[nH]c2ccccc2c1CCCNC1CCCCC1 | -18% | ? | -16% | 18µM* | ? | -2%
O=c1c2ccccc2nc(/C=C/c2ccc(F)cc2)n1-c1ccccn1 | 15% | ? | 35% | 18µM* | 7 | -11%
CN1CCN(C(=O)COc2ccc(-c3nc4ccccc4s3)cc2)CC1 | -1%[9.24 µM] | -30% | ? | 18µM* | -60* | ?
CN1CCc2cccc(Cl)c2CC1 | 5% | -7% | -7% | 3% | 16 | -3%
N#Cc1c(/N=C/c2ccc(O)cc2O)sc2c1C1CCN2CC1 | -15% | -13% | -9% | -30% | 0 | ?
O=C(CCCN1CCC(n2c(=O)[nH]c3ccccc32)CC1)c1ccc(F)cc1 | -28% | ? | -28% | ? | -28 | -7%
O=C(Cc1ccc(N(CCCl)CCCl)cc1)NC(Cc1ccc(Cl)cc1)C(=O)O (centres undefined) | 9% | ? | 15% | ? | 0 | -4%
COc1ccccc1N1CCN(Cc2c[nH]c3ccccc23)CC1 | ? | 4.1µM* | ? | 5.8µM* | nt | ?
C[C@]1(O)CCC2C3CC[C@H]4C[C@@H](OC(=O)[C@@H](N)CCCCN)CC[C@]4(C)C3CC[C@@]21C (some centres undefined) | 0% | ? | -3% | 26µM* | -8 | nt
C[C@]12C[C@H](O)[C@@H](O)CC1=CCC1C2CC[C@@]2(C)C1CC[C@@H]2O (some centres undefined) | 13% | 4% | 12% | -6% | 9 | -24%
CCC1(c2ccccc2)CCC(=O)NC1=O (centres undefined) | nt | 4% | nt | 1% | nt | nt
O=C(COc1ccc2ccccc2c1)N1CCN(CC2CC3C=CC2C3)CC1 (centres undefined) | -15% | 18µM* | -15% | 18µM* | -14 | -4%
